Growth inhibition call data for 62 compounds are collected here from the antibiotic and cytotoxicity screens of Wong et al. (2023).

In all, about 39,000 compounds went through this assay and about 500 (1.3%) were called active. The entries come from a sample that favours actives as a whole.

The assay relates to S. aureus RN4220. The experiment in a line: growth inhibition call (relative growth <= 0.2). The note with it: 50 µM.
With `CO[C@@]1(NC(=O)CSC[C@@H](N)C(=O)O)C(=O)N2C(C(=O)O)=C(CSc3nnnn3C)CS[C@@H]21`, the growth inhibition call was “inactive”.
Then `O=C1CCOC1`, with “inactive”; and `CCCCOC(=O)[C@@H](N)CCC(=O)O`, with “inactive”; and `CCOc1nc2cccc(C(=O)O[C@@H](C)OC(=O)OC3CCCCC3)c2n1Cc1ccc(-c2ccccc2-c2nn[nH]n2)cc1`, with “active”.
Take `C[C@@H]1CN([C@@H](C)CO)C(=O)c2cccc(NS(=O)(=O)c3ccc(F)cc3)c2O[C@H]1CN(C)C(=O)Nc1ccc(C(F)(F)F)cc1`: the growth inhibition call was “inactive”.
In the case of `NC(=O)NN=Cc1ccc([N+](=O)[O-])o1`, the growth inhibition call is “active”.
With `O=c1[nH]c(=O)n([C@@H]2C[C@@H](O)[C@@H](CO)O2)cc1F`, the growth inhibition call is “active”.
Next, `CC1(C)S[C@H]2[C@@H](NC(=O)[C@@H](N)c3ccccc3)C(=O)N2[C@@H]1C(=O)O`: “inactive”; `C[C@H]1CN([C@@H](C)CO)C(=O)c2c(c3ccccc3n2C)-c2ccccc2CO[C@H]1CN(C)C(=O)Nc1cccc(F)c1`: “inactive”.
Take `C[C@@H]1CCCCO[C@H](CN(C)C(=O)NC2CCCCC2)[C@@H](C)CN([C@@H](C)CO)C(=O)c2cc(NC(=O)CCC(F)(F)F)ccc2O1`: the growth inhibition call was “inactive”.
Then `Cc1ccc(S(=O)(=O)N(C)C[C@@H]2OCCCC[C@H](C)Oc3ccc(NC(=O)C4CCCCC4)cc3C(=O)N([C@@H](C)CO)C[C@@H]2C)cc1`, with “inactive”; and `CO[C@H](CN(C)S(=O)(=O)c1cn(C)cn1)[C@H](C)CN(C(=O)Nc1ccc(C(F)(F)F)cc1)[C@@H](C)CO`, with “active”.
With `CO[C@@H]1CN(C)C(=O)c2ccc(NC(=O)C3CC3)cc2OC[C@H](C)N(C(=O)Cc2ccccn2)C[C@H]1C`, the growth inhibition call was “inactive”.
Then `Cc1ccc(S(=O)(=O)N(C)C[C@H]2Oc3ccc(NS(=O)(=O)c4ccccc4)cc3C(=O)N([C@@H](C)CO)C[C@@H]2C)cc1`, with “inactive”; and `O=C(N[C@@H](c1ccc(-c2ccccc2)cc1)c1cnccn1)C1CCN(CCOc2ccc(F)cc2)CC1`, with “active”.
For the compound `COc1cc(C)c(C=CC=CC=CC=CC(=O)O)c(C)c1C`, the growth inhibition call was “inactive”.
Next, `COCCNC(=O)C[C@H]1CC[C@H]2[C@@H](COC[C@@H](O)CN2S(=O)(=O)c2ccccc2C)O1`: “inactive”; `C[C@H]1CCCCO[C@@H](CN(C)C(=O)Nc2ccc3c(c2)OCO3)[C@@H](C)CN([C@@H](C)CO)C(=O)c2cc(NS(=O)(=O)c3ccccc3)ccc2O1`: “inactive”.
For `COc1cccc(NC(=O)C[C@H]2CC[C@@H]3[C@@H](COc4ccc(NC(=O)C5CCOCC5)cc4C(=O)N3C)O2)c1`, the growth inhibition call was “inactive”.
`COc1ccccc1CNC(=O)C[C@@H]1CC[C@H]2[C@@H](COC[C@H](O)CN2C(=O)Nc2ccc(F)cc2)O1`: the growth inhibition call was “inactive”.
As to `CO[C@@H]1CN(C)C(=O)c2cc(NC(=O)Nc3cccc(Cl)c3)ccc2OC[C@H](C)N(C(=O)Nc2c(C)noc2C)C[C@H]1C`, the growth inhibition call is “inactive”.
Next, `C[C@H]1CN([C@@H](C)CO)C(=O)c2cccc(NC(=O)Nc3ccc(C(F)(F)F)cc3)c2O[C@H]1CN(C)C(=O)NC1CCCCC1`: “active”.
Turning to `Cc1ccc(S(=O)(=O)N(C)C[C@@H]2OCCCC[C@@H](C)Oc3ccc(NC(=O)Nc4ccc(F)cc4)cc3C(=O)N([C@H](C)CO)C[C@H]2C)cc1`, the growth inhibition call was “inactive”.
For the compound `C[C@H](O)C#Cc1cnc2c(c1)C(=O)N([C@H](C)CO)C[C@H](C)[C@@H](CN(C)C(=O)Nc1ccc(C(F)(F)F)cc1)O2`, the growth inhibition call was “inactive”.
Take `O=C([O-])C1=C(CSc2nnnn2CS(=O)(=O)[O-])CSC2C(NC(=O)C(O)c3ccccc3)C(=O)N12.[Na+].[Na+]` (configuration not stated): the growth inhibition call was “active”.
Then `CC(=O)c1c(C)nn(CC(=O)O)c1C`, with “inactive”.
Take `C[C@@H](O)[C@@H](O)[C@@H](O)C/C=N/NC(=O)CCCCCCC(=O)NO`: the growth inhibition call was “inactive”.
Next, `CCC1OC(=O)C(C)C(OC2CC(C)(OC)C(O)C(C)O2)C(C)C(OC2OC(C)CC(N(C)C)C2O)C(C)(O)CC(C)C(=NOCOCCOC)C(C)C(O)C1(C)O` (configuration not stated): “active”; `NCC1OC(OC2C(CO)OC(OC3C(O)C(N)CC(N)C3OC3OC(CO)C(O)C(O)C3N)C2O)C(N)C(O)C1O.O=S(=O)(O)O` (configuration not stated): “active”; `COC1C(O)CC(=O)OC(C)CC=CC=CC(O)C(C)CC(CC=O)C1OC1OC(C)C(OC2CC(C)(O)C(OC(=O)CC(C)C)C(C)O2)C(N(C)C)C1O` (configuration not stated) [KITASAMYCINS [A1 shown]]: “active”.
On to `Cn1cnc(CCNC(=O)C[C@H]2CC[C@@H]3[C@H](COC[C@@H](O)CN3C(=O)Nc3ccc(Cl)cc3)O2)c1`, for which the growth inhibition call was “inactive”.
On to `C[C@@H]1CCCCO[C@H](CN(C)S(=O)(=O)c2cn(C)cn2)[C@H](C)CN([C@@H](C)CO)C(=O)c2cc(NS(=O)(=O)c3ccc(F)cc3)ccc2O1`, for which the growth inhibition call is “inactive”.
As to `COc1cccc(OC)c1C(=O)NC1C(=O)N2C1SC(C)(C)C2C(=O)[O-].[Na+]` (configuration not stated), the growth inhibition call is “active”.
Next, `C[C@@H]1O[C@@H](O[C@H]2[C@@H](Oc3cc(O)c4c(c3)O[C@H](c3ccc(O)cc3)CC4=O)O[C@H](CO)[C@@H](O)[C@@H]2O)[C@H](O)[C@H](O)[C@H]1O`: “inactive”; `C[C@@H]1CN([C@H](C)CO)C(=O)c2c(c3ccccc3n2C)-c2ccccc2CO[C@@H]1CN(C)Cc1ccc(Cl)c(Cl)c1`: “inactive”; `C[C@H]1CN([C@@H](C)CO)C(=O)c2cc(NC(=O)Cn3cnnn3)ccc2O[C@H]1CN(C)Cc1ccc(C(=O)Nc2ccccc2N)cc1`: “inactive”.
Then `COc1ccc(S(=O)(=O)Nc2ccc3c(c2)C(=O)N([C@H](C)CO)C[C@@H](C)[C@@H](CN(C)Cc2ccccc2)OCCCC[C@@H](C)O3)cc1`, with “inactive”.
Turning to `O=C(NO)c1cn(-c2cccc(C(=O)N3CCC4(CC3)C(=O)NCN4c3ccccc3)c2)nn1`, the growth inhibition call is “active”.
Turning to `CO[C@H]1CN(C)C(=O)c2ccc(NC(=O)Nc3cccc(Cl)c3)cc2OC[C@@H](C)N(C(=O)Nc2c(C)noc2C)C[C@@H]1C`, the growth inhibition call is “inactive”.
For the compound `CS(=O)(=O)c1ccc(C(O)C(CF)NC(=O)C(Cl)Cl)cc1` (configuration not stated), the growth inhibition call was “active”.
`CON=C(C(=O)NC1C(=O)N2C(C(=O)[O-])=C(COC(N)=O)CSC12)c1ccco1.[Na+]` (configuration not stated): the growth inhibition call was “active”.
Then `COc1ccc(CN(C)C[C@H]2Oc3ccc(NC(=O)Cn4cnnn4)cc3C(=O)N([C@@H](C)CO)C[C@H]2C)cc1`, with “inactive”.
Next, `CC(C)(C)NCCCCOc1ccc(Cl)cc1C(C)(C)C`: “inactive”.
For `C[C@H]1CN([C@@H](C)CO)C(=O)Cc2cc(NC(=O)Cn3cnnn3)ccc2O[C@H]1CN(C)C(=O)Nc1ccccc1`, the growth inhibition call was “inactive”.
Next, `C[C@@H]1CN([C@H](C)CO)S(=O)(=O)c2ccc(C#Cc3ccc(F)cc3)cc2O[C@@H]1CN(C)C(=O)CN(C)C`: “inactive”.
Then `O=C(CN1CCNCC1)c1ccc(F)cc1`, with “inactive”.
Then `CC(=O)Oc1cccc(O)c1`, with “inactive”; and `CO[C@H](CN(C)S(=O)(=O)c1ccc(Cl)cc1)[C@@H](C)CN([C@H](C)CO)S(=O)(=O)c1cccc(Cl)c1`, with “inactive”; and `C[C@H]1CCCCO[C@H](CN(C)CC2CCCCC2)[C@@H](C)CN([C@@H](C)CO)C(=O)c2cc(NC(=O)Nc3cccc4ccccc34)ccc2O1`, with “inactive”.
As to `COc1cc(CN)cc(OC)c1OC`, the growth inhibition call was “inactive”.
Regarding `CN[C@H]1[C@@H](O[C@H]2[C@@H](O[C@H]3[C@@H](O)[C@@H](O)[C@@H](NC(=N)N)[C@@H](O)[C@@H]3NC(=N)N)O[C@@H](C)[C@@]2(O)C=O)O[C@@H](CO)[C@@H](O)[C@@H]1O.CN[C@H]1[C@@H](O[C@H]2[C@@H](O[C@H]3[C@@H](O)[C@@H](O)[C@@H](NC(=N)N)[C@@H](O)[C@@H]3NC(=N)N)O[C@@H](C)[C@@]2(O)C=O)O[C@@H](CO)[C@@H](O)[C@@H]1O.O=S(=O)(O)O.O=S(=O)(O)O.O=S(=O)(O)O`, the growth inhibition call was “inactive”.
Next, `C[C@H](CO)N1C[C@H](C)[C@H](CN(C)Cc2ccc3c(c2)OCO3)Oc2c(NC(=O)C3CC3)cccc2C1=O`: “inactive”; `CNC(=O)Cc1ccccc1`: “inactive”; `C[C@H](CO)N1C[C@H](C)[C@@H](CN(C)C(=O)CCN2CCCCC2)Oc2ncc(C#CCN(C)C)cc2C1=O`: “inactive”.
On to `OCCC[C@@H](O)c1ccc(OCCO)cc1`, for which the growth inhibition call is “inactive”.
Turning to `COc1ccc(NC(=O)N(C)C[C@H]2Oc3ncc(C#C[C@@H](C)O)cc3C(=O)N([C@@H](C)CO)C[C@H]2C)cc1`, the growth inhibition call is “inactive”.
Next, `COc1ccc(NC(=O)N(C)C[C@H]2OCCCC[C@H](C)Oc3ccc(NC(=O)c4ccncc4)cc3C(=O)N([C@@H](C)CO)C[C@@H]2C)cc1`: “inactive”; `C[C@@H]1CN([C@H](C)CO)C(=O)c2cc(NC(=O)Nc3cccc4ccccc34)ccc2O[C@@H]1CN(C)Cc1ccccc1`: “inactive”; `O=C1O[C@H](CO)[C@@H](O)[C@H](O)[C@H]1O`: “inactive”.
Next, `C=CCNC(=O)[C@@H]1[C@H]2C(=O)O[C@H](c3ccccc3)[C@H](c3ccccc3)N2[C@H](c2ccc(O)cc2)[C@@]12C(=O)Nc1ccc(C#CC3=CCCCC3)cc12`: “inactive”; `CC(=O)OCC1=C(C(=O)[O-])N2C(=O)C(NC(=O)Cc3cccs3)C2SC1.[Na+]` (configuration not stated): “active”; `CN1C(=O)c2cc(NC(=O)c3cccs3)ccc2OC[C@@H]2O[C@@H](CC(=O)NCCN3CCCCC3)CC[C@@H]21`: “inactive”.
